# Inconclusive results are not listed. Calls of active or inactive are those of the source. Calls follow the shape of the dose curve; as a rule, active = well fitted cell-killing curve with a large enough effect; inconclusive = small, poorly fitted or top-dose-only effect, or effect the other way; inactive = no such curve, though single readings can be large or run the other way.
# Assay: Quantitative High-Throughput drug screen in 47 multiple myeloma cell lines against the NCATS MIPE library collection: Delta47_JCRB cell viability assay (AID 1918925; also: nearly all actives have a fitted effect of over 45% in size)
# Settings: Delta47 myeloma viability, CellTiter-Glo ATP, 48 h; series mostly up to 45.8 µM
# Source text: PI: Beverly A. Mock Ph.D.
# Laboratory of Cancer Biology and Genetics,
# Center for Cancer Research, National Cancer Institute,
# National Institute of Health, Bethesda, Maryland
# Drug resistance and disease progression are common in multiple myeloma (MM) patients, underscoring the need for new therapeutic combinations. […] We hypothesized that effective combinations would reduce MYC expression and enhance p16 activity. […] These preclinical data identify potentially useful drug combinations for evaluation in drug-resistant MM and reveal potential mechanisms of combined drug sensitivity.
# Described herein is the primary MIPE qHTS used to cherrypick compounds. Validated compounds were then further tested for potential synergistic activiy.
# [1] Peat TJ, Gaikwad SM, Dubois W, Gyabaah-Kessie N, Zhang S, Gorjifard S, Phyo Z, Andres M, Hughitt VK, Simpson RM, Miller MA, Girvin AT, Taylor A, Williams D, D'Antonio N, Zhang Y, Rajagopalan A, Flietner E, Wilson K, Zhang X, Shinn P, Klumpp-Thomas C, McKnight C, Itkin Z, Chen L, Kazandijian D, Zhang J, Michalowski AM, Simmons JK, Keats J, Thomas CJ, Mock BA. Drug combinations identified by high-throughput screening promote cell cycle transition and upregulate Smad pathways in myeloma. Cancer Lett. 2023 Aug 1;568:216284. doi: 10.1016/j.canlet.2023.216284. Epub 2023 Jun 24. PMID: 37356470; PMCID: PMC10408729.
# SEQUENCE No. (e.g., 1, 2, 3, etc.); […] (e.g., Cells, Incubation, Reagent, etc.); VALUE and DESCRIPTION.
# 1; Cells; 5 uL; white, solid bottom 1536-well Greiner assay plate.
# 2; Compounds; 23 nL; Kalypsis pin tool (Wako USA) equipped with a 1536-well pin head to transfer to the assay plates.
# 3; Incubation; 48 hours; 37C incubation.
# 4; Reagent;5uL; CellTiter Glo (Promega).
# 5; Detector; 425V; Luminescence; Viewlux PerkinElmer.
# NOTES (numbers refer to Sequence numbers above)
# 1. The cell-based screening methods employed in this study were like those previously published. Briefly, the corresponding myeloma cell lines were screened in 1,536-well plates with 500 cells, 5-uL per well for inhibition of cell viability (assessed by measuring ATP levels with CellTiterGlo).
# 2. NCATS MIPE 4.0 library of approved and investigational drugs were added using the Kalypsis pin tool. Wells treated with DMSO only for 100% viability and media only wells for 0% viability were used as controls.
# 3. The assay plates were covered and incubated for 48 hours in a 37C, 5% CO2 incubator with controlled humidity.
# 4. After 48 hours, CellTilter-GloTM luminescent substrate mix (Promega) reagent was added to the assay plate and plates we incubated for 5 min at room temperature.
# 5. Signal was measured as median relative luminescence units on a ViewLux (PerkinElmer) multiplate reader.
# [1] Heske CM, Davis MI, Baumgart JT, Wilson K, Gormally MV, Chen L, Zhang X, Ceribelli M, Duveau DY, Guha R, Ferrer M, Arnaldez FI, Ji J, Tran HL, Zhang Y, Mendoza A, Helman LJ, Thomas CJ. Matrix Screen Identifies Synergistic Combination of PARP Inhibitors and Nicotinamide Phosphoribosyltransferase (NAMPT) Inhibitors in Ewing Sarcoma. Clin Cancer Res. 2017 Dec 1;23(23):7301-7311. doi: 10.1158/1078-0432.CCR-17-1121. Epub 2017 Sep 12. PMID: 28899971; PMCID: PMC6636827.
# Potency is read from the fitted curve at half-maximal effect.
row,SMILES,Potency
1,Cc1nc(NC(=O)N2CCC[C@@H]2C(N)=O)sc1-c1csc(C(C)(C)C)n1,3.32 µM (active)
2,Cc1cn([C@@H]2C[C@@H](O)[C@H](CO)O2)c(=O)[nH]c1=O,inactive
3,CC(C)(C)c1nc(-c2cccc(NS(=O)(=O)c3c(F)cccc3F)c2F)c(-c2ccnc(N)n2)s1,3.32 µM (active)
4,C[C@H]1COC2=C1C(=O)C(=O)c1c2ccc2c1CCCC2(C)C,14.8 µM (active)
5,Cc1cnc(-c2cc(N3CCN(C(=O)CCS(C)(=O)=O)CC3)ncc2Cl)c(C)c1,inactive
6,Fc1ccc(CNc2ncnc3ccc(F)cc23)cc1,7.43 µM (active)
7,Cc1[nH]c(C=C2C(=O)Nc3ccc(S(=O)(=O)N(C)c4cccc(Cl)c4)cc32)c(C)c1C(=O)N1CCN(C)CC1,14.8 µM (active)
8,Cc1c(-c2cccc3c(CCCOc4cccc5ccccc45)c(C(=O)O)n(Cc4cccnc4)c23)c(COc2ccc(N3CCN([S+](=O)([O-])N(C)C)CC3)cc2)nn1C,14.8 µM (active)
9,COc1cc2ncn(-c3cc(OCc4ccccc4S(C)(=O)=O)c(C#N)s3)c2cc1OC,inactive
10,CCNC(=O)c1noc(-c2cc(C(C)C)c(O)cc2O)c1-c1ccc(CN2CCOCC2)cc1,0.0662 µM (active)
11,O[C@@H](COc1cccc2ncccc12)CN1CCN(C2c3ccccc3[C@@H]3[C@H](c4ccccc42)C3(F)F)CC1 (stereo not given in full),16.6 µM (active)
12,CNC1[C@H](O)C(O[C@@H]2C(O)C(O[C@H]3O[C@H]([C@@H](C)NC)CC[C@H]3N)[C@@H](N)C[C@H]2N)OC[C@]1(C)O (stereo not given in full),inactive
13,O=C1CN2Cc3c(ccc(Cl)c3Cl)N=C2N1,29.6 µM (active)
14,CC(C)C[C@H](NC(=O)c1cc2ccccc2s1)C(=O)N1CCN(C(=O)[C@H](CO)NS(=O)(=O)c2ccc(Cl)cc2Cl)CC1,26.4 µM (active)
15,CC(=O)N1CCN(c2ccc(OCc3nn(C)c(C)c3-c3cccc4c(CCCOc5cc(C)c(Cl)c(C)c5)c(C(=O)O)n(Cc5cccnc5)c34)cc2)CC1,4.69 µM (active)
16,CC(C)Oc1cc(Nc2nc(N[C@@H](C)c3ccc(F)cn3)ncc2Cl)[nH]n1,8.33 µM (active)
17,CCOC(=O)[C@H]1O[C@H]1C(=O)N[C@@H](CC(C)C)C(=O)NCCC(C)C,inactive
18,OC1CCC(Nc2ncc3nc(Nc4c(F)cc(F)cc4F)n([C@@H]4CCOC4)c3n2)CC1 (stereo not given in full),8.33 µM (active)
19,O=C(O)C1=CC(O)C(O)[C@H](O)C1 (stereo not given in full),inactive
20,N#CC(=C1Nc2ccccc2S1)c1ccnc(OCc2ccc(CN3CCOCC3)cc2)n1,7.43 µM (active)

row,SMILES,Potency
1,C[C@@H](N)c1ccc(C(=O)Nc2ccnc3[nH]ccc23)cc1,26.4 µM (active)
2,CC(=O)O[C@]1(C(C)=O)CC[C@H]2[C@@H]3C=C(Cl)C4=CC(=O)[C@@H]5C[C@H]5[C@]4(C)[C@@H]3CC[C@@]21C,8.33 µM (active)
3,Cc1cnc(Nc2cccc(CN3CCOCC3)c2)nc1Nc1cccc(S(=O)(=O)NC(C)(C)C)c1,4.18 µM (active)
4,CCC(=O)NCC[C@@H]1CCc2ccc3c(c21)CCO3,inactive
5,Cc1ccc(S(=O)(=O)Nc2nc3ccccc3nc2Nc2ccc3nsnc3c2)cc1,0.575 µM (active)
6,CN(C)CCN(C)C(=O)c1ccc(NC(=O)Nc2ccc(-c3nc(N4CCOCC4)c4ccn(CC(F)(F)F)c4n3)cc2)cc1,0.0264 µM (active)
7,COc1ccc(CCN(C)CCCOc2ccc(S(=O)(=O)c3[nH]c4ccccc4c3C(C)C)cc2)cc1OC,20.9 µM (active)
8,CN1CCC[C@H]1CCO[C@](C)(c1ccccc1)c1ccc(Cl)cc1,13.2 µM (active)
9,Oc1cc(O)cc(C=Cc2ccc(O)c(O)c2)c1,4.69 µM (active)
10,CC1(C)[C@H]2CC[C@]3(C)[C@@H](C(=O)C=C4[C@@H]5C[C@@](C)(C(=O)O)CC[C@]5(C)CC[C@]43C)[C@@]2(C)CC[C@@H]1O,inactive
11,CC(=O)OCC(=O)[C@@]1(O)CC[C@H]2[C@@H]3CCC4=CC(=O)C=C[C@]4(C)[C@@H]3[C@@H](O)C[C@@]21C,inactive
12,C[C@@H]1[C@H](O)[C@@H](C)C=CC=CC=CC=CC=CC=CC=C[C@H](O[C@@H]2O[C@H](C)[C@H](O)[C@H](N)[C@@H]2O)C[C@@H]2O[C@](O)(C[C@@H](O)C[C@@H](O)[C@H](O)CC[C@@H](O)C[C@@H](O)CC(=O)O[C@H]1C)C[C@H](O)[C@@H]2C(=O)O,inactive
13,CN1c2ccccc2C(=O)N2CCc3c([nH]c4ccccc34)C21 (stereo not given),26.4 µM (active)
14,COc1c(C)c2c(c(O)c1CC=C(C)CCC(=O)OCCN1CCOCC1)C(=O)OC2,inactive
15,CN(C(Cc1ccc(OS(=O)(=O)c2cccc3cnccc23)cc1)C(=O)N1CCN(c2ccccc2)CC1)S(=O)(=O)c1cccc2cnccc12 (stereo not given),5.26 µM (active)
16,NC(=O)c1noc([C@H](CCCC2CCCCC2)CC(=O)NO)n1,9.35 µM (active)
17,O=C(Nc1ccccc1)Nc1ccc(-c2ccc(C(=O)[C@H]3CCC[C@H]3C(=O)O)cc2)cc1,inactive
18,CCc1cccc(CC)c1NC(=O)N1Cc2[nH]nc(NC(=O)c3ccc(N4CCN(C)CC4)cc3)c2C1,5.9 µM (active)
19,O=C(O)CCNc1cc(N2CCc3ccccc3CC2)nc(-c2ccccn2)n1,inactive
20,C[C@@H]1C[C@H]2[C@@H]3CCC4=CC(=O)C=C[C@]4(C)[C@@]3(F)[C@@H](O)C[C@]2(C)[C@@]1(O)C(=O)CO,inactive

# Source: PubChem BioAssay (NCATS)
